The supplement of paper PMC6555819

tested on: VDR:RXRa (NR concentration 270 nM, RXRa partner concentration 90 nM); assay: PBM binding z-score (relative to random genomic background probes); higher = stronger binding; sequences stand for … in GC…GCGATTGACAGCGTAGAATGAAGG
Protocol: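 Protein-binding microarray (Agilent 4x180K custom design, double-stranded 60-nt probes: 5' GC cap, 34-nt variable region, 24-nt constant primer region; full probe sequence given). Purified or IVT nuclear receptor:RXRα heterodimers (3:1 NR:RXRα, mostly 270:90 nM) or homodimers were incubated for 1 h in PBS with 2% milk and no ligand, then detected with Alexa488 antibodies. Fluorescence from o1-orientation probes (~5 replicates averaged) was converted to z-scores against 500 random hg19 background probes. Variable regions are seed direct-repeat (DR0–DR5) sites, all their single-nucleotide variants and half-site ablations.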

Row | Sequence | PBM binding z-score
1 | TCAGACAGGTGAAAGTAACTCAGGTACGCAGTCG | 0.591
2 | ACTATTATTTGAGACGAGGGCAACCGATAGGTTG | 1.1
3 | CCAGACAAGTGAAAGGTAACTCAGTCTGGTACGC | 0.274
4 | CATCAAAGTTCAAGGTAACGTAACAGAAAGCAGC | 4.01
5 | GCTAGCAGGCCATTTGGGTCACTCATTGACGGGC | 0.798
6 | GCGACTGGGGCAAAGAAGGTTACCATAAGGTTGG | 0.733
7 | ATCTCTAGGTAAAAGTGCAGTGAATCCCGAGGAT | 0.00627
8 | CCGAGTAGGTTATGGGGCAATCAGGCAACGGTGA | 0.00491
9 | CCTTACGGGTCAAGGCTATAGCACGGGTGGTACG | 2.77
10 | TCTTGTAGATCAATAGAGGTTAAGGAAGTGCGCT | 1.77
11 | GGAACGAGCGCATTCGAGTTGATAGCATGGCGAT | -0.761
12 | CTCGAAAGGTTGTGCTCAGGTGAGTATACCAAAC | 0.214
13 | ACTATTAGTTGACTTAGGGCAACCTATACGACGC | 0.406
14 | TCTTGTAGATTAATAGAGGTTAAGAAAGTGCGCT | 2.11
15 | TCTATTAGGTGATTAGGGCAACCGAAACAGCGGA | 0.268
16 | CCTTACGGGTCACGAGGTAATAGCACGACGAGCG | 4.18
17 | TGAATGAGGTTAAAGATCAGGGAACGTGGCGTCG | 1.99
18 | ATCGAAAGGTCGAAGGTGAGTAAACCCACCCGAA | 2.84
19 | TAGCCTAGGTCATGGGCCACTATACCACGCGAAC | 2.22
20 | CGAACTAGGTCAAGCACAGTGAATCTCCGCACGC | 1.43

Row | Sequence | PBM binding z-score
21 | GCTTACTGGTCAAAGGTTATAGCATGAATAGAAT | 2.42
22 | CCTTACGGGTCACTGACAGGTAATAGCATTTGGA | 3.17
23 | CTCGACAGGTCGGTTGAGGTGAGTATACGGATAA | 0.149
24 | TGTCGAAGTTCAAAGGTAACGTAAGTATCCACAC | 3.71
25 | GCGACTGGGGCAGAGCAGGTTACCATAAGGTTGG | -0.508
26 | GCGACTGGGGCATCATCAGGTTACCATAACTTAA | 0.00777
27 | GCAGACAGGTGAAATGCAGGTAACTCAGGGTGGC | -0.417
28 | CCTACTGGGCCCAAGGTCATTGATTCCAATGCTC | 3
29 | ATCTCTAGGTAAAAGTTCAGTTAATCCCGAGGAT | 1.44
30 | TGAATGAGGTTATTAGATCAGGGAACGTTGCAAA | 0.99
31 | TCTTGTAGATCAACAGGAGGTGAAGAAAGATCGA | 0.032
32 | CAAACTAGGTCAAGGTCAAAGCCGGTTTGTGCCA | 4.95
33 | AATACAGGGTCACTAGGCCAAAGTAGGTACGAAT | 4.27
34 | TTACCAAGGTGGAAGGTCGTTGATGCACGCCTTG | 0.464
35 | CGTGAAAGTTCAACTAAGGTAACGTAAAGCACGC | 4.46
36 | ACTAGTTGGTCAGCTGAGGCCACACACAATTCGG | 0.307
37 | ACAGACAGGTGAGTCAAGGTAACTCAGCTGGACG | -0.187
38 | AGAATCAGGTTAAGATCAGGGAAACAGAATACAT | 0.3
39 | CCTCGGAGGATAGAAGGTCAGAGCTGTCCGCTTT | 0.755
40 | CCTTCTGGGCCAAGGTCATTGATCAGTCAAAGCA | 3.17
